Reference: PubChem BioAssay AID620 (Sanford-Burnham Center for Chemical Genomics, 2007)
The campaign covered roughly 87,000 compounds. About 360 (0.41%) were called active. Rule as the data show it: active = cytotoxicity above about 50%; inactive = the rest. Many of the other results were omitted from the sample, so actives are more common in it than they were.

assay: cytotoxicity in HT1080 fibrosarcoma cells, cell-based, fluorescence readout (AID 620); settings: HT1080 viability, at 10 µM, hits give high values;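 also: cells exposed to compound overnight then 4 h with Alamar Blue; 0% = vehicle DMSO and 100% = killing control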

Compound	cytotoxicity
CCOC(=O)C1C(=O)NC23CCCC2C1c1ccccc1O3 (stereo not given)	13.5% (inactive)
CC(=O)c1cccc(NC2=NCC(C)S2)c1 (stereo not given)	1.4% (inactive)
O=C1CN=C(c2ccccc2)c2oc3ccc(Br)cc3c2N1	8.1% (inactive)
OC1(CN2CCOCC2)C2CC3CC(C2)CC1C3 (stereo not given)	-20.1% (inactive)
COc1ccccc1N1C(=O)NC(=O)C(CCc2ccncc2)(CCc2ccncc2)C1=O	-6.4% (inactive)
COc1ccc(C2NCc3ccc4c(c3-n3cccc32)OCO4)cc1OC (stereo not given)	-2.8% (inactive)
CCOC(=O)C1SC2(C(F)F)CC1(O)c1c(c(OC)c3occc3c1OC)O2 (stereo not given)	5.2% (inactive)
COC(=O)CC1NC2CCCCC2NC1=O (stereo not given)	3.2% (inactive)
COc1ccc(C2NCc3ccc4c(c3-n3cccc32)OCO4)cc1O (stereo not given)	67.8% (active)
CCCN1CC(C)C(OC(C)=O)(c2ccccc2)CC1C (stereo not given)	1.2% (inactive)
COC(=O)[C@@H]1[C@@H](C(=O)OC)C2(c3ccccc3-c3ccccc32)N(c2ccc(Cl)cc2)N1C#N	2.6% (inactive)
CCC(=Nc1ccc2c(c1)CCC2)c1c(O)n(C2CCCCC2)c(=O)[nH]c1=O	-1.6% (inactive)
c1cc2n(c1)-c1c(ccc3c1OCO3)CNC2c1ccc2c(c1)OCO2 (stereo not given)	3.4% (inactive)
Cc1nc2c(=O)n(C)c(=O)nc-2n(C)n1	103% (active)
O=C1CC(N2CCC(n3c(=O)[nH]c4ccccc43)CC2)C(=O)N1c1ccc(F)cc1 (stereo not given)	2% (inactive)
CC1=CC(=C2C(=O)NC(=S)NC2=O)C=C(C(F)(F)F)N1C	1.5% (inactive)
COc1ccc(CCNC(C)CCc2ccc(OC)cc2)cc1 (stereo not given)	-9.1% (inactive)
O=C(CN1C2CCC1CC(O)(c1cccnc1)C2)Nc1ccc2c(c1)OCO2 (stereo not given)	2.5% (inactive)
CCC(=NCCc1c[nH]c2ccccc12)c1c(O)n(C)c(=O)n(C)c1=O	3.2% (inactive)
COC(=O)C1CN(C#N)N(c2ccc(Cl)cc2)C12c1ccccc1-c1ccccc12 (stereo not given)	84.3% (active)

Compound	cytotoxicity
C=CCn1c(O)c(C=NCCCOc2ccc(CC)cc2)c(=O)[nH]c1=S	-6.1% (inactive)
O=C(Nc1ccc(Cl)cc1)Nc1nccs1	61.1% (active)
O=c1[nH]c2ccccc2n1C1CCN(CCCC(c2ccc(F)cc2)c2ccc(F)cc2)CC1	91.3% (active)
CCN(CC)c1ccc(N=Cc2c(O)n(-c3ccc(OC)cc3)c(=O)[nH]c2=O)cc1	0.4% (inactive)
COC(=O)C[C@]1(C(=O)OC)CN(C#N)N(c2ccc(Cl)cc2)C12c1ccccc1-c1ccccc12	93.9% (active)
O=C1CC(N2CCC(n3c(=O)[nH]c4ccccc43)CC2)C(=O)N1Cc1ccccc1 (stereo not given)	13.4% (inactive)
CCC(=NC1CC1)c1c(O)n(C2CCCCC2)c(=O)[nH]c1=O	15.1% (inactive)
CCOP(=O)(C#CC(C)(C)C)C(O)(c1ccccc1)C(F)(F)F (stereo not given)	6.8% (inactive)
C[C@H]1CCC/C=C/C2C[C@H](O)CC2[C@H](O)/C=C/C(=O)O1 (stereo not given in full)	83.3% (active)
CC(C)CCP(=O)(O)c1ccccc1	0.8% (inactive)
CON(C)C(=O)Nc1ccc(Cl)cc1	1.8% (inactive)
COc1cccc(OC)c1C1=NCC(=O)Nc2c1oc1ccc(Br)cc21	64.8% (active)
CC(=O)Nc1ccc(S(=O)(=O)NC(CC(=O)N2CCC3(CC2)OCCO3)C(C)C)cc1 (stereo not given)	4.2% (inactive)
O=c1c2ccccc2[nH]c(=S)n1-c1ccc2c(c1)OCO2	-0.8% (inactive)
C[C@H]1CCCC(=O)CCC/C=C/c2cc(O)cc(O)c2C(=O)O1	-0.7% (inactive)
CCOC(=O)c1c(C)n(CCN2CCN(C)CC2)c2ccc(OC)cc12	9.6% (inactive)
CCCCn1c(=O)c(C(=O)NCc2ccncc2)c(O)c2ccccc21	4.9% (inactive)
Cc1cccc(-n2c(O)c(C=NCCCN3CCOCC3)c(=O)[nH]c2=O)c1C	-0.3% (inactive)
COc1ccc(C2C(C(=O)N3CCC4(CC3)OCCO4)c3cc(OC)c(OC)cc3C(=O)N2C)cc1 (stereo not given)	-12.7% (inactive)
C[C@H]1CCC[C@@H](O)CCC/C=C/c2cc(O)cc(O)c2C(=O)O1	12.8% (inactive)
